Laboratory results from PubChem BioAssay AID1159580 (chemical genetic matrix, 2015).
The campaign covered roughly 5,500 compounds. About 2,000 (36%) were called active. Not shown: some 18% with an inconclusive outcome. No stated cut-off is given here; in the data, active means normalized growth mostly below about 0.91 (no sharp cut-off); inconclusive means no clear call, values can overlap the other calls; inactive means mostly above about 0.92. The list shows a part of the results.

Assay: chemical genetic growth profiling, strain panel (AID 1159580);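 further: tested at 20 µM; growth read once vehicle control cultures reached saturation at 30 °C; 1 = growth at the plate median or of vehicle wells; lower values mean less growth of the strain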
Conditions: growth OD

Measured: normalized growth

COC(=O)c1c(C)cc(OC)cc1O
inactive: S. cerevisiae deletion strains, locus YJR075W, strain HOC1, active compounds read low 0.974 | S. cerevisiae deletion strains, locus YKL009W, strain mrt4, active compounds read low 0.964 | S. cerevisiae deletion strains, locus YKL068W, active compounds read low 0.995 | S. cerevisiae deletion strains, locus YKL085W, strain MDH1 (second series), active compounds read low 0.978 | S. cerevisiae deletion strains, locus YKL085W, strain MDH1, active compounds read low 0.978 | S. cerevisiae deletion strains, locus YKL160W, strain elf1, active compounds read low 0.971 | S. cerevisiae deletion strains, locus YKL190W, strain CNB1, active compounds read low 0.991 | S. cerevisiae deletion strains, locus YKR001C, strain vps1, active compounds read low 0.959 | S. cerevisiae deletion strains, locus YKR026C, strain gcn3, active compounds read low 0.972 | S. cerevisiae deletion strains, locus YKR091W, strain srl3, active compounds read low 0.974 | S. cerevisiae deletion strains, locus YLL001W, strain dnm1, active compounds read low 0.973 | S. cerevisiae deletion strains, locus YLL026W, active compounds read low 0.981 | S. cerevisiae deletion strains, locus YLL041C, strain sdh2, active compounds read low 1 | S. cerevisiae deletion strains, locus YLR027C, strain aat2, active compounds read low 0.967 | S. cerevisiae deletion strains, locus YLR039C, strain RIC1, active compounds read low 0.995 | S. cerevisiae deletion strains, locus YLR058C, strain SHM2, active compounds read low 0.998 | S. cerevisiae deletion strains, locus YLR102C, strain apc9, active compounds read low 0.981 | S. cerevisiae deletion strains, locus YLR113W, strain HOG1, active compounds read low 1.02 | S. cerevisiae deletion strains, locus YLR221C, strain rsa3, active compounds read low 0.959 | S. cerevisiae deletion strains, locus YLR258W, strain gsy2, active compounds read low 0.974 | S. cerevisiae deletion strains, locus YLR262C, strain YPT6 (second series), active compounds read low 1.02 | S. cerevisiae deletion strains, locus YLR262C, strain YPT6, active compounds read low 1.01 | S. cerevisiae deletion strains, locus YLR268W, strain sec22, active compounds read low 0.989 | S. cerevisiae deletion strains, locus YLR320W, strain mms22, active compounds read low 0.947 | S. cerevisiae deletion strains, locus YLR330W, strain CHS5, active compounds read low 0.993 | S. cerevisiae deletion strains, locus YLR342W, strain FKS1 (second series), active compounds read low 1 | S. cerevisiae deletion strains, locus YLR342W, strain FKS1, active compounds read low 0.989 | S. cerevisiae deletion strains, locus YLR357W, strain rsc2, active compounds read low 0.983 | S. cerevisiae deletion strains, locus YLR370C, strain arc18, active compounds read low 0.986 | S. cerevisiae deletion strains, locus YLR371W, strain rom2, active compounds read low 0.989 | S. cerevisiae deletion strains, locus YLR384C, strain iki3, active compounds read low 0.976 | S. cerevisiae deletion strains, locus YLR418C, strain cdc73, active compounds read low 0.941 | S. cerevisiae deletion strains, locus YML016C, strain PPZ1, active compounds read low 0.982 | S. cerevisiae deletion strains, locus YML032C, strain rad52, active compounds read low 0.976 | S. cerevisiae deletion strains, locus YML120C, strain ndi1, active compounds read low 0.988 | S. cerevisiae deletion strains, locus YML124C, strain tub3, active compounds read low 0.984 | S. cerevisiae deletion strains, locus YMR058W, strain fet3, active compounds read low 0.978 | S. cerevisiae deletion strains, locus YMR078C, strain ctf18, active compounds read low 0.981 | S. cerevisiae deletion strains, locus YMR125W, strain sto1, active compounds read low 0.993 | S. cerevisiae deletion strains, locus YMR129W, active compounds read low 0.993 | S. cerevisiae deletion strains, locus YMR205C, strain PFK2, active compounds read low 0.95 | S. cerevisiae deletion strains, locus YMR223W, strain ubp8, active compounds read low 0.971 | S. cerevisiae deletion strains, locus YMR231W, strain pep5, active compounds read low 1 | S. cerevisiae deletion strains, locus YMR263W, strain SAP30, active compounds read low 0.982 | S. cerevisiae deletion strains, locus YMR307W, strain GAS1, active compounds read low 1.03 | S. cerevisiae deletion strains, locus YNL067W, strain RPL9B, active compounds read low 0.994 | S. cerevisiae deletion strains, locus YNL071W, strain lat1, active compounds read low 0.98 | S. cerevisiae deletion strains, locus YNL128W, strain TEP1, active compounds read low 1.01 | S. cerevisiae deletion strains, locus YNL153C, strain GIM3, active compounds read low 0.988 | S. cerevisiae deletion strains, locus YNL183C, strain NPR1, active compounds read low 0.979 | S. cerevisiae deletion strains, locus YNL209W, strain ssb2, active compounds read low 0.999 | S. cerevisiae deletion strains, locus YNL233W, strain BNI4, active compounds read low 0.992 | S. cerevisiae deletion strains, locus YNL248C, strain rpa49, active compounds read low 0.982 | S. cerevisiae deletion strains, locus YNL250W, strain rad50, active compounds read low 0.979 | S. cerevisiae deletion strains, locus YNL271C, strain bni1, active compounds read low 0.978 | S. cerevisiae deletion strains, locus YNL298W, strain CLA4, active compounds read low 0.996 | S. cerevisiae deletion strains, locus YNL307C, strain MCK1, active compounds read low 0.914 | S. cerevisiae deletion strains, locus YNL322C, strain KRE1 (second series), active compounds read low 0.953 | S. cerevisiae deletion strains, locus YNL322C, strain KRE1, active compounds read low 0.997 | S. cerevisiae deletion strains, locus YNR049C, strain mso1, active compounds read low 0.998 | S. cerevisiae deletion strains, locus YNR052C, strain pop2, active compounds read low 1 | S. cerevisiae deletion strains, locus YOL006C, strain TOP1, active compounds read low 0.848 | S. cerevisiae deletion strains, locus YOL012C, strain htz1 0.923 | S. cerevisiae deletion strains, locus YOL147C, strain pex11, active compounds read low 0.978 | S. cerevisiae deletion strains, locus YOR001W, strain rrp6, active compounds read low 0.985 | S. cerevisiae deletion strains, locus YOR061W, strain CKA2, active compounds read low 1.01 | S. cerevisiae deletion strains, locus YOR069W, strain VPS5, active compounds read low 0.995 | S. cerevisiae deletion strains, locus YOR070C, strain gyp1, active compounds read low 0.971 | S. cerevisiae deletion strains, locus YOR080W, strain dia2, active compounds read low 0.982 | S. cerevisiae deletion strains, locus YOR083W, strain WHI5, active compounds read low 0.96 | S. cerevisiae deletion strains, locus YOR106W, strain vam3, active compounds read low 0.978 | S. cerevisiae deletion strains, locus YOR136W, strain idh2, active compounds read low 0.995 | S. cerevisiae deletion strains, locus YOR144C, strain elg1, active compounds read low 0.99 | S. cerevisiae deletion strains, locus YOR184W, strain ser1, active compounds read low 0.922 | S. cerevisiae deletion strains, locus YOR231W, strain MKK1, active compounds read low 1.03 | S. cerevisiae deletion strains, locus YOR265W, strain rbl2, active compounds read low 0.965 | S. cerevisiae deletion strains, locus YOR270C, strain vph1, active compounds read low 0.891 | S. cerevisiae deletion strains, locus YOR290C, strain snf2, active compounds read low 0.977 | S. cerevisiae deletion strains, locus YOR316C, strain cot1, active compounds read low 0.988 | S. cerevisiae deletion strains, locus YPL051W, strain arl3, active compounds read low 0.954 | S. cerevisiae deletion strains, locus YPL055C, strain LGE1, active compounds read low 1 | S. cerevisiae deletion strains, locus YPL078C, strain atp4, active compounds read low 0.917 | S. cerevisiae deletion strains, locus YPL106C, strain sse1, active compounds read low 0.929 | S. cerevisiae deletion strains, locus YPL240C, strain hsp82, active compounds read low 0.974 | S. cerevisiae deletion strains, locus YPL241C, strain CIN2, active compounds read low 0.994 | S. cerevisiae deletion strains, locus YPL256C, strain CLN2, active compounds read low 1.03 | S. cerevisiae deletion strains, locus YPR119W, strain clb2, active compounds read low 0.972 | S. cerevisiae deletion strains, locus YPR141C, strain kar3, active compounds read low 0.98 | S. cerevisiae deletion strains, locus YPR163C, strain tif3, active compounds read low 1 | S. cerevisiae deletion strains, locus YPR167C, strain met16, active compounds read low 0.982 | S. cerevisiae deletion strains, strain wtn01, active compounds read low 0.964 | S. cerevisiae strains, strain wild type, active compounds read low 1
